Data on five compounds can be found in PubChem BioAssay (EPA / NIEHS).

Read-out in test [1]: Human Leukocyte Antigen - DR isotype (HLADR), HLA-DRA (gene 3122)
The test can be described thus: BSK_CASM3C_HLADR: BioMAP Diversity Plus: CASM3C Assay for Human Leukocyte Antigen - DR isotype (HLADR) Biomarker Activity (AID 2283043).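 Note: cell-surface HLA-DR protein level quantified by ELISA.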 Particulars: primary human coronary artery smooth muscle cells; actives raise or lower the signal.

Read-out in test [2]: Macrophage colony-stimulating factor (MCSF), CSF1 (gene 1435)
Kind of test: BSK_CASM3C_MCSF: BioMAP Diversity Plus: CASM3C Assay for Macrophage colony-stimulating factor (MCSF) Biomarker Activity (AID 2283044).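 Note: M-CSF protein amount quantified by ELISA after 24 h exposure.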 The settings on record: primary human coronary artery smooth muscle cells; actives raise or lower the signal.

Read-out in test [3]: Low-density lipoprotein receptor (LDLR), LDLR (gene 3949)
The test can be described thus: BSK_CASM3C_LDLR: BioMAP Diversity Plus: CASM3C Assay for Low-density lipoprotein receptor (LDLR) Biomarker Activity (AID 2283045).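 Note: LDLR protein level on the cell surface quantified by ELISA.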 Particulars: primary human coronary artery smooth muscle cells; actives raise or lower the signal.

Read-out in test [4]: Monocyte Chemoattractant Protein-1 (MCP1), CCL2 (gene 6347)
Kind of test: BSK_CASM3C_MCP1: BioMAP Diversity Plus: CASM3C Assay for Monocyte Chemoattractant Protein-1 (MCP1) Biomarker Activity (AID 2283046).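 Note: MCP-1 level quantified by ELISA 24 h after dosing.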 The settings on record: primary human coronary artery smooth muscle cells; actives raise or lower the signal.

Test [5] is described as follows: BSK_CASM3C_Proliferation: Cell Proliferation Assessment in the BioMAP Diversity Plus: CASM3C Assay (AID 2283047).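 Note: sulforhodamine B total protein stain as relative cell number at 560 nm; sub-confluent cells exposed 48 h before staining; fitted both ways against DMSO so gain or loss of cell number.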 The settings on record: primary human coronary artery smooth muscle cells.
Read-out in test [6]: Monokine induced gamma interferon (MIG), CXCL9 (gene 4283)
Kind of test: BSK_CASM3C_MIG: BioMAP Diversity Plus: CASM3C Assay for Monokine induced gamma interferon (MIG) Biomarker Activity (AID 2283048).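 Note: MIG protein level measured by ELISA.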 The settings on record: primary human coronary artery smooth muscle cells; actives raise or lower the signal.

Read-out in test [7]: serum amyloid A (SAA), SAA1 (gene 6288)
The test can be described thus: BSK_CASM3C_SAA: BioMAP Diversity Plus: CASM3C Assay for serum amyloid A (SAA) Biomarker Activity (AID 2283049).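 Note: SAA protein level quantified by ELISA.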 The settings on record: primary human coronary artery smooth muscle cells; actives raise or lower the signal.

Test [8] in a line: BSK_CASM3C_SRB: Viability Assessment in the BioMAP Diversity Plus: CASM3C Assay (AID 2283050).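 Note: total protein by SRB staining as cytotoxicity measure in parallel cultures; cells exposed to compound for 24 h.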 Particulars: primary human coronary artery smooth muscle cells.
Read-out in test [9]: Thrombomodulin, THBD (gene 7056)
The test can be described thus: BSK_CASM3C_Thrombomodulin: BioMAP Diversity Plus: CASM3C Assay for Thrombomodulin Biomarker Activity (AID 2283051).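 Note: thrombomodulin protein level measured by ELISA 24 h after dosing.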 Particulars: primary human coronary artery smooth muscle cells; actives raise or lower the signal.

Read-out in test [10]: Tissue Factor, F3 (gene 2152)
Kind of test: BSK_CASM3C_TissueFactor: BioMAP Diversity Plus: CASM3C Assay for Tissue Factor Biomarker Activity (AID 2283052).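 Note: cell surface tissue factor protein level read by ELISA.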 The settings on record: primary human coronary artery smooth muscle cells; actives raise or lower the signal.

Read-out in test [11]: Interferon-gamma inducible Protein 10 (IP10), CXCL10 (gene 3627)
The test can be described thus: BSK_hDFCGF_IP10: BioMAP Diversity Plus: hDFCGF Assay for Interferon-gamma inducible Protein 10 (IP10) Biomarker Activity (AID 2283053). The settings on record: primary human foreskin fibroblasts; actives raise or lower the signal. In short, it runs like this: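 ELISA read-out of IP-10 (CXCL10) from primary human skin fibroblasts, 24 h after compound addition. Gain or loss of signal versus DMSO baseline, bidirectional curve fitting.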

Read-out in test [12]: Urokinase-type plasminogen activator receptor (uPAR), PLAUR (gene 5329)
Kind of test: BSK_CASM3C_uPAR: BioMAP Diversity Plus: CASM3C Assay for Urokinase-type plasminogen activator receptor (uPAR) Biomarker Activity (AID 2283054).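 Note: cell-surface uPAR protein level quantified by ELISA.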 Particulars: primary human coronary artery smooth muscle cells; actives raise or lower the signal.

Read-out in test [13]: Vascular cell adhesion molecule 1 (VCAM1), VCAM1 (gene 7412)
The test can be described thus: BSK_CASM3C_VCAM1: BioMAP Diversity Plus: CASM3C Assay for Vascular cell adhesion molecule 1 (VCAM1) Biomarker Activity (AID 2283055).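 Note: VCAM-1 protein level quantified by ELISA on the cells.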 Particulars: primary human coronary artery smooth muscle cells; actives raise or lower the signal.

Read-out in test [14]: Collagen III, COL3A1 (gene 1281)
The test can be described thus: BSK_hDFCGF_CollagenIII: BioMAP Diversity Plus: hDFCGF Assay for Collagen III Biomarker Activity (AID 2283056). Particulars: primary human foreskin fibroblasts; actives raise or lower the signal. In short, it runs like this:
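Human foreskin primary fibroblasts were exposed to test chemicals for 24 h, after which collagen III was quantified by ELISA. Activity was fitted bidirectionally against DMSO as negative control and baseline.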

Read-out in test [15]: Epidermal growth factor receptor (EGFR), EGFR (gene 1956)
The test can be described thus: BSK_hDFCGF_EGFR: BioMAP Diversity Plus: hDFCGF Assay for Epidermal growth factor receptor (EGFR) Biomarker Activity (AID 2283057). Particulars: primary human foreskin fibroblasts; actives raise or lower the signal. In short, it runs like this:
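ELISA readout of EGFR on human dermal fibroblasts (primary foreskin cells), 24 h post-dosing; bidirectional curve fit vs DMSO baseline, gain or loss of signal scored.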

Read-out in test [16]: Interleukin-8 (IL8), CXCL8 (gene 3576)
Kind of test: BSK_hDFCGF_IL8: BioMAP Diversity Plus: hDFCGF Assay for Interleukin-8 (IL8) Biomarker Activity (AID 2283058). Particulars: primary human foreskin fibroblasts; actives raise or lower the signal. An outline of the steps: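 hDFCGF human dermal fibroblasts; 24 h chemical exposure; IL-8 by ELISA; bidirectional curve fit vs DMSO baseline; gain or loss of signal scored.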

A short description of test [17]: BSK_hDFCGF_Proliferation: Cell Proliferation Assessment in the BioMAP Diversity Plus: hDFCGF Assay (AID 2283059).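 Note: curves fitted for both rise and fall of signal versus DMSO baseline.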 Particulars: primary human foreskin fibroblasts. In short, it runs like this: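 Primary human foreskin fibroblasts, sub-confluent; […]; 10% TCA fix, 0.1% SRB stain, A560 total protein. Gain/loss fitted bidirectionally vs DMSO control.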
Read-out in test [18]: Macrophage colony-stimulating factor (MCSF), CSF1 (gene 1435)
The test can be described thus: BSK_hDFCGF_MCSF: BioMAP Diversity Plus: hDFCGF Assay for Macrophage colony-stimulating factor (MCSF) Biomarker Activity (AID 2283060). The settings on record: primary human foreskin fibroblasts; actives raise or lower the signal. In short, it runs like this:
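Human foreskin primary fibroblasts were treated with test chemical for 24 h, and M-CSF was then measured by ELISA. Data were fitted bidirectionally against DMSO as the negative control and activity baseline.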

Test [19] in a line: BSK_hDFCGF_SRB: Viability Assessment in the BioMAP Diversity Plus: hDFCGF Assay (AID 2283061).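 Note: cells exposed to compound for 24 h before the read.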 Particulars: primary human foreskin fibroblasts. In short, it runs like this: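 Human foreskin primary fibroblasts were treated with compound and assessed 24 h after dosing. Total protein was measured by sulforhodamine B staining (0.1% SRB after 10% TCA fixation, 560 nm read) as a cytotoxicity marker, with bidirectional fitting against DMSO baseline.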

Read-out in test [20]: TIMP metallopeptidase inhibitor 1 (TIMP1), TIMP1 (gene 7076)
The test can be described thus: BSK_hDFCGF_TIMP1: BioMAP Diversity Plus: hDFCGF Assay for TIMP metallopeptidase inhibitor 1 (TIMP1) Biomarker Activity (AID 2283062). The settings on record: primary human foreskin fibroblasts; actives raise or lower the signal. In short, it runs like this:
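Primary human foreskin fibroblasts in the hDFCGF system were dosed with compound for 24 h, then TIMP-1 was measured by ELISA. Activity was fitted bidirectionally relative to DMSO control; parallel SRB staining assessed cytotoxicity.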

Activity calls are given as the source filed them. Rule for the calls: active = hit-call score of the fitted dose curve at least 0.9, where 1 is the maximum; inactive = score below 0.9.

`Cc1ncc(CO)c(CO)c1O`: the result in test [1], in [2], in test [3], in test [4], in test [5] and in test [6] was inactive. In addition, the outcome in test [7], in [8], in test [9], in test [10], in test [11] and in test [12] was inactive. The result in test [13], in test [14], in test [15], in [16], in [17] and in [18] was inactive. Also, the result in test [19] and in [20] was inactive.

Regarding `CCCC(=O)OCCC(C)C`, the result in test [1], in [2], in test [3], in test [4], in test [5] and in test [6] was inactive. In addition, the outcome in test [7], in test [8], in test [9], in [10], in test [11] and in test [12] was inactive. In addition, the result in test [13], in test [14], in test [15], in test [16], in test [17] and in [18] was inactive. Also, the outcome in test [19] and in test [20] was inactive.

Regarding `O=C1O[C@H]([C@@H](O)CO)C(O)=C1O`, the result in [1], in test [2], in [3], in [4], in test [5] and in [6] was inactive. The result in test [7], in [8], in test [9], in [10], in [11] and in [12] was inactive. The result in [13], in test [14], in [15], in test [16], in [17] and in [18] was inactive. Also, the result in test [19] and in test [20] was inactive.

In the case of `CC(C)(c1cc(Br)c(O)c(Br)c1)c1cc(Br)c(O)c(Br)c1`, the concentration at half-maximal activity (AC50) in test [1] is 33.1 µM (active); in test [2], 19.1 µM (active); in [4], 30.1 µM (active); in test [5], 32 µM (active); in [7], 31.9 µM (active); in test [9] it was 25 µM (active). The half-maximal activity concentration (AC50) was 31.7 µM (active) in test [10]; 6.23 µM (active) in test [11]; 31.2 µM (active) in [12]; 29.3 µM (active) in test [13]; 3.85 µM (active) in [14]; 11.5 µM (active) in test [16]. Moreover, the AC50 in [17] is 3.94 µM (active); in test [18] it was 7.47 µM (active); in test [19], 5.8 µM (active); in test [20] it was 6.42 µM (active). The outcome in test [3], in [6], in test [8] and in test [15] was inactive.

As for `CN1C(=O)N(c2ccccc2Br)Cc2cnc(Nc3ccc4c(c3)OCC(CO)O4)nc21` (stereo not given), the half-maximal activity concentration (AC50) was 11.5 µM (active) in test [1]; 5.62 µM (active) in test [2]; 37.8 µM (active) in test [3]; 9.73 µM (active) in [4]; 1.27 µM (active) in test [5]; 32.3 µM (active) in test [6]. The AC50 in test [7] is 5.98 µM (active); in [8], 20 µM (active); in test [10] it was 0.952 µM (active); in test [11], 21.3 µM (active); in test [12], 13.6 µM (active); in [16], 16.1 µM (active). Also, the AC50 in [17] was 11.9 µM (active); in test [18] it was 20.4 µM (active); in [19], 19 µM (active); in test [20], 6.79 µM (active). Besides, the result in [9], in test [13], in test [14] and in test [15] was inactive.

By AC50 is commonly meant the midpoint of the concentration-response curve, whichever way the signal moves.
